Experimental data taken from PubChem BioAssay (EPA / NIEHS).
Several values for one entry are separate records, joined by “and”; a condition that tells them apart may be missing. Equal values may be shown once. Where a structure was tested more than once in an assay, its records may differ in their call. Activity calls are given as the source filed them. How the source made its calls: active means hit-call score of the fitted dose curve at least 0.9, where 1 is the maximum; inactive means score below 0.9.

What was measured:
[1] = read-out: Vascular cell adhesion molecule 1 (VCAM1), VCAM1 (gene 7412); assay: BSK_BF4T_VCAM1: BioMAP Diversity Plus: BF4T Assay for Vascular cell adhesion molecule 1 (VCAM1) Biomarker Activity (AID 2284249); conditions: primary human bronchial epithelial cells with fibroblasts
Summary of the method: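 Cell-surface VCAM-1 quantified by ELISA after 24 h chemical exposure of human bronchial epithelial/dermal fibroblast co-cultures, with SRB staining in parallel wells for cytotoxicity; DMSO baseline, positive-direction fitting.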

[2] = read-out: Collagen I, COL1A1 (gene 1277); assay: BSK_hDFCGF_CollagenI: BioMAP Diversity Plus: hDFCGF Assay for Collagen I Biomarker Activity (AID 2284250); conditions: primary human foreskin fibroblasts
Summary of the method: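 Collagen I quantified by ELISA 24 h after chemical dosing of human dermal fibroblast primary cells, with parallel SRB staining (0.1%, TCA-fixed, 560 nm) for overt cytotoxicity.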

[3] = read-out: Interferon-inducible T-cell alpha chemoattractant (ITAC), CXCL11 (gene 6373); assay: BSK_hDFCGF_ITAC: BioMAP Diversity Plus: hDFCGF Assay for Interferon-inducible T-cell alpha chemoattractant (ITAC) Biomarker Activity (AID 2284251); conditions: primary human foreskin fibroblasts
Summary of the method: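 Chemical dosing of primary human foreskin fibroblast cultures preceded ELISA measurement of I-TAC at 24 h. Response was analysed in the positive direction using DMSO as baseline, while parallel SRB staining measured cytotoxicity.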

[4] = read-out: Plasminogen activator inhibitor-1 (PAI1), SERPINE1 (gene 5054); assay: BSK_KF3CT_PAI1: BioMAP Diversity Plus: KF3CT Assay for Plasminogen activator inhibitor-1 (PAI1) Biomarker Activity (AID 2284252); conditions: primary human keratinocytes with fibroblasts
Summary of the method: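 PAI-1 levels quantified by ELISA after 24 h compound exposure of primary human skin keratinocytes co-cultured with fibroblasts. Activity is the gain relative to DMSO; cytotoxicity tracked in parallel cultures via SRB staining.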

[5] = read-out: Monocyte Chemoattractant Protein-1 (MCP1), CCL2 (gene 6347); assay: BSK_IMphg_MCP1: BioMAP Diversity Plus: IMphg Assay for Monocyte Chemoattractant Protein-1 (MCP1) Biomarker Activity (AID 2284253); conditions: primary human endothelial cells with macrophages
Summary of the method: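 ELISA readout of MCP-1 at 24 hours in IMphg co-cultures of venular endothelial cells and macrophages, normalised to DMSO; parallel cultures stained with sulforhodamine B for overt cytotoxicity.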

[6] = read-out: Interleukin-8 (IL8), CXCL8 (gene 3576); assay: BSK_KF3CT_IL8: BioMAP Diversity Plus: KF3CT Assay for Interleukin-8 (IL8) Biomarker Activity (AID 2284254); conditions: primary human keratinocytes with fibroblasts
Summary of the method: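 IL-8 read-out: ELISA, 24 h post-dose, human skin primary co-culture (keratinocytes + foreskin fibroblasts). DMSO = baseline; positive-direction fit.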

[7] = read-out: Macrophage Inflammatory Protein-1 Alpha (MIP1a), CCL3 (gene 6348); assay: BSK_IMphg_MIP1a: BioMAP Diversity Plus: IMphg Assay for Macrophage Inflammatory Protein-1 Alpha (MIP1a) Biomarker Activity (AID 2284255); conditions: primary human endothelial cells with macrophages
Summary of the method: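 MIP-1a protein levels were quantified by ELISA after 24 h treatment of human endothelial cell–macrophage co-cultures, compared with DMSO. Parallel cultures were fixed with TCA and stained with 0.1% SRB to gauge overt cytotoxicity.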

[8] = read-out: Plasminogen activator inhibitor-1 (PAI1), SERPINE1 (gene 5054); assay: BSK_MyoF_PAI1: BioMAP Diversity Plus: MyoF Assay for Plasminogen activator inhibitor-1 (PAI1) Biomarker Activity (AID 2284256); conditions: primary human lung fibroblasts
Summary of the method: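 MyoF lung fibroblasts, human primary; compound 24 h; PAI-1 ELISA; positive-direction fit vs DMSO baseline; parallel SRB total-protein staining for cytotoxicity.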

[9] = read-out: CD69, CD69 (gene 969); assay: BSK_IMphg_CD69: BioMAP Diversity Plus: IMphg Assay for CD69 Biomarker Activity (AID 2284257); conditions: primary human endothelial cells with macrophages
Summary of the method: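 Readout is ELISA for CD69 in primary human venular endothelial cell/macrophage co-culture, taken at 24 h post-dosing. SRB staining of parallel cultures gauged overt cytotoxicity; signal increase versus DMSO defined activity.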

[10] = read-out: Eotaxin 3, CCL26 (gene 10344); assay: BSK_BF4T_Eotaxin3: BioMAP Diversity Plus: BF4T Assay for Eotaxin 3 Biomarker Activity (AID 2284258); conditions: primary human bronchial epithelial cells with fibroblasts
Summary of the method: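 ELISA measurement of Eotaxin-3 after 24 h chemical exposure in a bronchial epithelial/dermal fibroblast co-culture, with DMSO as baseline. Parallel SRB staining (0.1% SRB after 10% TCA fixation, 560 nm) flagged overt cytotoxicity.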

[11] = read-out: Intercellular Adhesion Molecule 1 (ICAM1), ICAM1 (gene 3383); assay: BSK_BF4T_ICAM1: BioMAP Diversity Plus: BF4T Assay for Intercellular Adhesion Molecule 1 (ICAM1) Biomarker Activity (AID 2284260); conditions: primary human bronchial epithelial cells with fibroblasts
Summary of the method: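 ICAM-1 levels measured by ELISA after 24 h chemical treatment of bronchial epithelial cell/dermal fibroblast co-cultures, read against DMSO baseline. Overt cytotoxicity checked in parallel cultures by sulforhodamine B staining.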

[12] = read-out: Interleukin-8 (IL8), CXCL8 (gene 3576); assay: BSK_MyoF_IL8: BioMAP Diversity Plus: MyoF Assay for Interleukin-8 (IL8) Biomarker Activity (AID 2284261); conditions: primary human lung fibroblasts
Summary of the method: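 Lung fibroblasts (human primary) → chemical exposure → 24 h → IL-8 measured by ELISA. Signal increase scored versus DMSO control.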

[13] = read-out: CD90, THY1 (gene 7070); assay: BSK_BF4T_CD90: BioMAP Diversity Plus: BF4T Assay for CD90 Biomarker Activity (AID 2284262); conditions: primary human bronchial epithelial cells with fibroblasts
Summary of the method: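 CD90 levels by ELISA after 24 h treatment of human bronchial epithelial cell/dermal fibroblast cultures, analysed versus DMSO. Overt cytotoxicity checked in parallel cultures by sulforhodamine B staining.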

[14] = read-out: Interleukin-8 (IL8), CXCL8 (gene 3576); assay: BSK_BF4T_IL8: BioMAP Diversity Plus: BF4T Assay for Interleukin-8 (IL8) Biomarker Activity (AID 2284263); conditions: primary human bronchial epithelial cells with fibroblasts
Summary of the method: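 Human bronchial epithelial cells with dermal fibroblasts co-culture; IL-8 measured by ELISA 24 hours after dosing, fitted vs DMSO. Cytotoxicity tracked in parallel cultures by SRB total-protein staining.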

[15] = read-out: Interleukin-1 alpha (IL1a), IL1A (gene 3552); assay: BSK_BF4T_IL1a: BioMAP Diversity Plus: BF4T Assay for Interleukin-1 alpha (IL1a) Biomarker Activity (AID 2284264); conditions: primary human bronchial epithelial cells with fibroblasts
Summary of the method: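 ELISA read-out of IL-1α from bronchial epithelial cell/dermal fibroblast co-cultures 24 h after compound addition. Increases scored against DMSO negative control. Cytotoxicity monitored by sulforhodamine B staining of parallel cultures.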

[16] = read-out: Decorin, DCN (gene 1634); assay: BSK_MyoF_Decorin: BioMAP Diversity Plus: MyoF Assay for Decorin Biomarker Activity (AID 2284265); conditions: primary human lung fibroblasts
Summary of the method: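 ELISA readout of decorin, 24 h post-dosing; primary human lung fibroblast (MyoF) culture; gain-of-signal fit vs DMSO baseline.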

[17] = read-out: Matrix Metallopeptidase 1 (MMP1), MMP1 (gene 4312); assay: BSK_MyoF_MMP1: BioMAP Diversity Plus: MyoF Assay for Matrix Metallopeptidase 1 (MMP1) Biomarker Activity (AID 2284268); conditions: primary human lung fibroblasts
Summary of the method: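 Cells: human lung fibroblasts. Exposure: 24 h chemical dosing. Detection: ELISA for MMP1. Analysis: upward fitting against DMSO negative control.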

[18] = read-out: TIMP metallopeptidase inhibitor 1 (TIMP1), TIMP1 (gene 7076); assay: BSK_MyoF_TIMP1: BioMAP Diversity Plus: MyoF Assay for TIMP metallopeptidase inhibitor 1 (TIMP1) Biomarker Activity (AID 2284269); conditions: primary human lung fibroblasts
Summary of the method: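 ELISA read-out of TIMP-1 from primary human lung fibroblast cultures 24 h after compound dosing; gain of signal relative to DMSO vehicle baseline defines activity.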

[19] = read-out: Matrix Metallopeptidase 1 (MMP1), MMP1 (gene 4312); assay: BSK_BF4T_MMP1: BioMAP Diversity Plus: BF4T Assay for Matrix Metallopeptidase 1 (MMP1) Biomarker Activity (AID 2284270); conditions: primary human bronchial epithelial cells with fibroblasts
Summary of the method: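 MMP-1 quantified by ELISA in primary human bronchial epithelial/dermal fibroblast co-cultures, 24 hours post-dosing, with DMSO as baseline; parallel sulforhodamine B staining (560 nm) tracks overt cytotoxicity.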

[20] = read-out: Tissue plasminogen activator (tPA), PLAT (gene 5327); assay: BSK_BF4T_tPA: BioMAP Diversity Plus: BF4T Assay for Tissue plasminogen activator (tPA) Biomarker Activity (AID 2284272); conditions: primary human bronchial epithelial cells with fibroblasts
Summary of the method: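 tPA level quantified by ELISA at 24 h post-treatment in bronchial epithelial/dermal fibroblast co-cultures, gain of signal scored against DMSO baseline. Parallel cultures stained with 0.1% SRB (560 nm) to flag overt cytotoxicity.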

Measured: AC50

C[Si](C)(C)C(F)(F)C(F)(F)C(F)(F)F
inactive: all assays above

OC(O)(C(F)C(O)(O)C(F)(F)F)C(F)(F)F
inactive: [1] | [2] | [4] | [5] | [6] | [8] | [9] | [10] | [11] | [12] | [13] | [14] | [15] | [16] | [17] | [18] | [19] | [20]
active: [3] 8.03 µM and 15 µM | [7] 5.44 µM and 7.95 µM | [18] 991 nM

FC(F)(F)C(F)(F)C(F)(F)C(F)(F)C(F)(F)C(F)(F)I
inactive: [1] | [2] | [3] | [4] | [5] | [6] | [7] | [9] | [10] | [11] | [12] | [13] | [14] | [15] | [16] | [18] | [19] | [20]
active: [3] 47.4 µM | [8] 38.6 µM and 22.2 µM | [17] 14 µM and 21.6 µM

NCC(F)(F)C(F)(F)C(F)(F)C(F)(F)F
active: [18] 307 nM
inactive: [1] | [2] | [3] | [4] | [5] | [6] | [7] | [8] | [9] | [10] | [11] | [12] | [13] | [14] | [15] | [16] | [17] | [18] | [19] | [20]

OCc1c[nH]c2ccccc12
inactive: [8] | [12] | [16] | [18]
active: [17] 16.8 µM

Cc1cccc(O)c1C
inactive: [8] | [12] | [16] | [17] | [18]

FC(F)(F)COC(OCC(F)(F)F)OCC(F)(F)F
inactive: all assays above
